# Reference: PubChem BioAssay
# Calls of active or inactive are those of the source. Unless noted, the rule behind the calls is not given here.
# How the values were obtained:
# [1] = compound effects on lung adenocarcinoma cell viability – A549, calcein-AM fluorescence, 48 h, basal, profiling panel (AID 1162); details: higher = more signal; note: test concentration not given here
# [2] = compound effects on differentiated 3T3-L1 adipocyte viability – cell-based, 3T3-L1 adipocytes, calcein-AM fluorescence, 48 h, basal, profiling panel (AID 1163); details: 3T3-L1 adipocytes viability, higher = more signal; note: test concentration not given here
# [3] = compound effects on hepatocellular carcinoma cell viability – HepG2, calcein-AM fluorescence, 48 h, basal, profiling panel (AID 1164); details: higher = more signal; note: test concentration not given here
# [4] = compound effects on multiple myeloma cell viability – MM1S, calcein-AM fluorescence, 48 h, basal, profiling panel (AID 1165); details: higher = more signal;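 note: viability of MM1S multiple myeloma cells under basal unstimulated conditions; test concentration not given here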
# [5] = calcein-AM signal in unstimulated myeloma cells – cell-based, calcein-AM fluorescence, 48 h, PK04 Diversity Set, profiling panel (AID 1166); details: RPMI8226 myeloma viability, higher = more signal;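 note: cells grown under basal conditions without added stimulus; test concentration not given here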
# [6] = JC-1 mitochondrial signal, unstimulated HepG2 cells – cell-based, JC-1 fluorescence, 24 h, 100 nL compound, profiling panel (AID 1167); details: HepG2 mitochondrial potential, higher = more signal; note: test concentration not given here
# [7] = JC-1 mitochondrial signal, unstimulated adipocytes – cell-based, JC-1 fluorescence, 3T3-L1 adipocytes, 24 h, 100 nL compound, profiling panel (AID 1168); details: JC-1 mitochondrial fluorescence, higher = more signal, called active from +8 up or from −8 down; note: test concentration not given here
# [8] = JC-1 mitochondrial signal, unstimulated myeloma cells – cell-based, JC-1 fluorescence, RPMI8226, 24 h, 100 nL compound, profiling panel (AID 1169); details: JC-1 mitochondrial potential fluorescence, higher = more signal; note: test concentration not given here
# [9] = JC-1 mitochondrial signal, unstimulated MM1S myeloma – cell-based, JC-1 fluorescence, 24 h, 100 nL compound, profiling panel (AID 1170); details: MM1S mitochondrial potential, higher = more signal; note: test concentration not given here
# [10] = resazurin metabolic signal in A549 cells – cell-based, resazurin fluorescence, 24 h, PK04 Diversity Set, profiling panel (AID 1171); details: A549 viability, higher = more signal, called active from +8 up or from −8 down; note: test concentration not given here
# [11] = resazurin metabolic signal in HepG2 cells – cell-based, resazurin fluorescence, 24 h, PK04 Diversity Set, profiling panel (AID 1172); details: HepG2 viability, higher = more signal; note: test concentration not given here
# [12] = budding yeast growth changes without added modifier – OD600, strain BY4716, 24 h, basal condition, primary screen (AID 1173); details: S. cerevisiae BY4716 growth, OD600, 24 h; higher = more signal, called active from +8 up or from −8 down
# [13] = viability profiling in MM1S myeloma cells – cell-based, resazurin fluorescence, basal, 24 h, PK04 Diversity Set, profiling panel (AID 1174); details: higher = more signal, called active from +8 up or from −8 down; note: test concentration not given here
# [14] = target: Dihydroorotate dehydrogenase (quinone), mitochondrial (Plasmodium falciparum (isolate 3D7)) (UniProt Q08210); assay: inhibition of P. falciparum DHODH – biochemical, C-terminal His tag, absorbance 600 nm, primary screen (AID 1175); details: PfDHODH enzyme, DCIP absorbance 600 nm; higher = more signal, called active from +8 up or from −8 down;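 note: recombinant parasite enzyme with a five histidine tag at its C terminus; test concentration not given here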
# [15] = inhibition of PAO1 biofilm formation – strain PAO1, LB-PBS medium, absorbance 600 nm, primary screen (AID 1176); note: test concentration not given here; details: P. aeruginosa PAO1 growth/biofilm, A600, 12 h; higher = more signal
# [16] = growth modulation of vineyard yeast isolate – strain RM11-1a, OD600, basal, 24 h, primary screen (AID 1177);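 note: cultures grown under basal conditions with no added stressor; test concentration not given here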; details: S. cerevisiae RM11-1a growth, OD600, 24 h; higher = more signal, called active from +8 up or from −8 down
# [17] = growth of efflux-deficient E. coli DRC39 – strain DRC39, OD650, 24 h, E. coli filamentation inducers, primary screen (AID 1178);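 note: growth measured as culture turbidity by optical density at 650 nm; test concentration not given here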; details: E. coli DRC39 acrAB, higher = more signal, called active from +8 up or from −8 down
# [18] = growth of efflux-deficient E. coli DRC39 – strain DRC39, OD650, 48 h, E. coli filamentation inducers, primary screen (AID 1179);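 note: screen aims at cell division blockers that make cells filament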; details: E. coli DRC39 delta-acrAB growth, higher = more signal, called active from +8 up or from −8 down
# [19] = viability profiling in RPMI8226 myeloma cells – cell-based, resazurin fluorescence, basal, 24 h, PK04 Diversity Set, profiling panel (AID 1180); details: higher = more signal;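 note: RPMI8826 multiple myeloma cell line at 5000 cells per well; test concentration not given here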
# [20] = target: E3 ubiquitin-protein ligase XIAP (Homo sapiens) (UniProt P98170); assay: small molecules binding XIAP protein – biophysical, small-molecule microarray, fluorescence 635 nm, primary screen (AID 1181); details: higher = more signal;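 note: score merges 667 nm emission and signal to noise over triplicate slides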
# Chain of E3 ubiquitin-protein ligase XIAP (Homo sapiens) (P98170 whole entry, looked up): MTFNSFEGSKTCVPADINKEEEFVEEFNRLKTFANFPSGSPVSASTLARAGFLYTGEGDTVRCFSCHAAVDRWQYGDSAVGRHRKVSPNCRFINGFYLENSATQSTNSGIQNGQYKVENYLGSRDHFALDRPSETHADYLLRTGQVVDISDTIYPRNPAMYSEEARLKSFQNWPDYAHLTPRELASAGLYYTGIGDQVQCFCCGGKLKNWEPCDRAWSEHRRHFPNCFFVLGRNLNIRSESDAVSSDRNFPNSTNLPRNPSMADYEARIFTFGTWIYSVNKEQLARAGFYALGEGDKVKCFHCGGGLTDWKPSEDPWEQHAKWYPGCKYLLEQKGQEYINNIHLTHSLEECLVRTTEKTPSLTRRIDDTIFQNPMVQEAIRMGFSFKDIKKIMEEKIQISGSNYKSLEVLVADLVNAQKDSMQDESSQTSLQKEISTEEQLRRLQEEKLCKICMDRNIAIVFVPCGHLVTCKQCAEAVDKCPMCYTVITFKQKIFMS
# Chain of Dihydroorotate dehydrogenase (quinone), mitochondrial (Plasmodium falciparum (isolate 3D7)) (Q08210 whole entry, looked up): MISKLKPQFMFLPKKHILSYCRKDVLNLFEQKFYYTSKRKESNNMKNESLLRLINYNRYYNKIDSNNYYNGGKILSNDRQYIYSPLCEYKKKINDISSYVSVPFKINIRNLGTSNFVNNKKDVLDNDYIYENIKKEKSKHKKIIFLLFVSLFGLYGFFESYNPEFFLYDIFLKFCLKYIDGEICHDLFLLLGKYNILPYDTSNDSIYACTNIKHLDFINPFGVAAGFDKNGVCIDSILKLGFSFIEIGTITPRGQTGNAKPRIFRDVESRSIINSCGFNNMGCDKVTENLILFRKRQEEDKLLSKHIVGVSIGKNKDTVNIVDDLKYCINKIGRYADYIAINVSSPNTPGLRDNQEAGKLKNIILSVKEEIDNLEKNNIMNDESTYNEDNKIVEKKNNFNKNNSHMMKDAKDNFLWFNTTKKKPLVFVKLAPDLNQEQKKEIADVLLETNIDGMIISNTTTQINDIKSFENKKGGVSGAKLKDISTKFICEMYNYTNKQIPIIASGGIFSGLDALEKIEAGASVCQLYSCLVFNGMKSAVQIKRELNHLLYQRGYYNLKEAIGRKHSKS
Structure (SMILES),z-score [1],z-score [2],z-score [3],z-score [4],z-score [5],z-score [6],z-score [7],z-score [8],z-score [9],z-score [10],z-score [11],z-score [12],z-score [13],composite z-score [14],z-score [15],z-score [16],z-score [17],z-score [18],z-score [19],composite z-score [20]
CN(C)CCCCCCNC(=O)[C@@H]1C[C@@H]2C(=O)N3CCC[C@H]3C(=O)N2[C@@H]1c1cccc(OCCO)c1,-0.84,-0.314,-0.679,-0.592,-0.156,-1.06,0.444 (inactive),0.605,0.784,-0.954 (inactive),-2.4,0.451 (inactive),-0.727 (inactive),-0.595 (inactive),-0.267 (inactive),0.363 (inactive),0.0047 (inactive),-0.391 (inactive),-0.946,-0.0062
NCCCCCNC(=O)[C@H]1C[C@H]2C(=O)N3CCC[C@H]3C(=O)N2[C@H]1c1cccc(OCCO)c1,-0.173,0.101,-0.816,-1.53,-0.881,0.37,0.13 (inactive),0.113,-0.503,-0.845 (inactive),-1.25,-0.0559 (inactive),-0.02 (inactive),0.322 (inactive),-0.252 (inactive),-0.132 (inactive),-0.658 (inactive),-1.33 (inactive),-0.29,0.256
COCC(=C=CC[C@H](O)c1ccccc1OCCO)C[C@H](O)c1ccccn1,1.12,0.381,0.781,0.943,0.139,1.01,-0.443 (inactive),-0.471,-1.09,-0.0836 (inactive),0.839,-0.329 (inactive),0.324 (inactive),-2.09 (inactive),0.354 (inactive),-0.115 (inactive),0.696 (inactive),0.547 (inactive),-0.543,-0.102
C=CCOC(=O)[C@@]1(Cc2ccccc2)C[C@H]2CO[C@H](c3ccc(OC)cc3)N2C1=O,0.158,0.223,-0.311,-0.657,-1.5,-0.574,0.437 (inactive),-0.272,-0.47,0.864 (inactive),-0.352,-2.69 (inactive),0.437 (inactive),-0.972 (inactive),0.125 (inactive),-1.1 (inactive),-0.0115 (inactive),-0.187 (inactive),0.0399,-0.184
CC(=O)NCCCC[C@@H]1NC(=O)[C@@H]2C[C@H](C(=O)NCCCCCN)[C@H](c3cccc(OCCO)c3)N2C1=O,1.3,0.749,0.74,0.151,1.3,0.0102,0.608 (inactive),-0.721,-0.0434,0.914 (inactive),0.619,-0.659 (inactive),0.427 (inactive),-0.585 (inactive),0.392 (inactive),-1.42 (inactive),1.03 (inactive),1.9 (inactive),0.0926,0.087
CCN(CC)c1ccc(N2CC=CC34O[C@@H]5/C=C\CCCOC(=O)C5[C@H]3C(=O)N(C(C)CO)[C@@H]4C2=O)cc1 (stereo not given in full),0.838,-0.536,1.43,1.67,0.403,0.8,0.744 (inactive),-0.441,0.135,0.0032 (inactive),0.242,-0.566 (inactive),0.516 (inactive),-2.25 (inactive),-0.14 (inactive),-0.355 (inactive),1.9 (inactive),1.92 (inactive),0.778,0.115
CC(C)(C)OC(=O)CC[C@@]1(C(=O)NCC(O)CO)N=C(c2ccc(OCCCO)cc2)O[C@@H]1c1ccccc1CN=[N+]=[N-] (stereo not given in full),1.25,0.478,-0.0162,-0.217,-0.34,0.0542,0.0122 (inactive),-0.418,1.12,0.0255 (inactive),0.507,-0.215 (inactive),-0.0579 (inactive),0.345 (inactive),0.869 (inactive),-0.181 (inactive),0.642 (inactive),-0.154 (inactive),0.126,0.153
NCCCCCNC(=O)[C@@H]1C[C@@H]2C(=O)N[C@@H](CCCCN)C(=O)N2[C@@H]1c1ccc(O)cc1,-0.0858,-0.426,0.131,-0.29,-0.0496,-0.573,1.56 (inactive),-0.457,-1.14,0.0497 (inactive),0.983,1.95 (inactive),0.116 (inactive),0.0173 (inactive),2.49 (inactive),2.39 (inactive),-0.0253 (inactive),-0.14 (inactive),0.249,0.554
CCOC(=O)C[C@H]1[C@H](OC(=O)c2cc3ccccc3oc2=O)[C@@H](NC(=O)c2ccc3ccccc3n2)c2cc(OCCCO)ccc2N1C(=O)Cc1ccc(OC)cc1,0.308,0.499,-0.355,0.765,-0.946,0.492,-0.362 (inactive),0.498,-0.423,0.711 (inactive),1.16,-0.105 (inactive),-0.76 (inactive),-0.543 (inactive),-1 (inactive),0.796 (inactive),0.662 (inactive),0.0535 (inactive),-0.284,-0.173
